Molecules are shown by their SMILES. Active and inactive are the calls of the source. The calls were made as follows: active = hit-call score of the fitted dose curve at least 0.9, where 1 is the maximum; inactive = score below 0.9.

A short description of experiment [1]: ATG_CMV_CIS: Attagene CIS-FACTORIAL HepG2 Assay for human CMV (Internal Marker) (AID 2282928).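 Also: endpoint acts as a background internal control marker rather than a target.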 Conditions: HepG2 CMV promoter reporter, transcription factor profiling; actives raise or lower the signal. In short, it runs like this: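 Reporter transcripts from transfected HepG2 cells are isolated after 24 h of chemical dosing, reverse-transcribed and amplified. Fragments labeled with 6-FAM are cut with HpaI and quantified by capillary electrophoresis; DMSO defines baseline.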

Experiment [2] is described as follows: ATG_ISRE_CIS: Attagene CIS-FACTORIAL HepG2 Assay for human Interferon Regulatory Factor 1 (IRF1) binding to an Interferon-Stimulated Response Element (ISRE) (AID 2282948). Conditions: HepG2 ISRE cis-reporter (Attagene), mRNA transcription readout; actives raise or lower the signal. In short, it runs like this: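 Uses HepG2 liver cells transfected with cis-regulated reporters and measures mRNA 24 h post-dosing through RT-PCR, primer-extension labelling and capillary electrophoresis, with DMSO as negative control.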

The nature of experiment [3]: ATG_M_32_CIS: Attagene CIS-FACTORIAL HepG2 Assay for M32 Transcription Factor (Internal Marker) (AID 2282949).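 Also: background control marker of the multiplexed CIS panel rather than a real target.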 Conditions: HepG2 Attagene cis-factorial M32 reporter, mRNA; actives raise or lower the signal. In short, it runs like this: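 Transient MRTU transfection of HepG2; 24 h compound treatment; TriZol RNA, oligo(dT) RT, reporter PCR, 6-FAM primer extension, HpaI cut, CE. Gain/loss of signal vs DMSO.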

Experiment [4] addresses Hepatocyte nuclear factor 6 (Homo sapiens) (UniProt Q9UBC0). The experiment can be described thus: ATG_HNF6_CIS: Attagene CIS-FACTORIAL HepG2 Assay for human Hepatocyte Nuclear Factor 6 (HNF6) (AID 2282952). The note with it: HepG2 Attagene cis-factorial HNF6 reporter transcription; actives raise or lower the signal. In short, it runs like this:
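Activity values derive from bidirectional fitting against DMSO of reporter mRNA levels, measured by capillary electrophoresis of labelled RT-PCR products from HepG2 cells exposed 24 h.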

The target in experiment [5] is Heat shock factor protein 1 (Homo sapiens) (UniProt Q00613). Kind of experiment: ATG_HSE_CIS: Attagene CIS-FACTORIAL HepG2 Assay for human Heat Shock Transcription Factor 1 (HSE) (AID 2282953). Conditions: HepG2 HSE cis-reporter, Attagene RNA transcription; actives raise or lower the signal. In short, it runs like this: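 HepG2 cells transiently transfected with multiple reporter transcription units under cis-regulatory promoter control, measuring endogenous transcription factor activity. After 24 h chemical exposure, reporter mRNA quantified by RT-PCR, fluorescent labelling, HpaI digestion and capillary electrophoresis; bidirectional fit versus DMSO.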
Heat shock factor protein 1 (Homo sapiens), sequence (Q00613 whole entry, looked up): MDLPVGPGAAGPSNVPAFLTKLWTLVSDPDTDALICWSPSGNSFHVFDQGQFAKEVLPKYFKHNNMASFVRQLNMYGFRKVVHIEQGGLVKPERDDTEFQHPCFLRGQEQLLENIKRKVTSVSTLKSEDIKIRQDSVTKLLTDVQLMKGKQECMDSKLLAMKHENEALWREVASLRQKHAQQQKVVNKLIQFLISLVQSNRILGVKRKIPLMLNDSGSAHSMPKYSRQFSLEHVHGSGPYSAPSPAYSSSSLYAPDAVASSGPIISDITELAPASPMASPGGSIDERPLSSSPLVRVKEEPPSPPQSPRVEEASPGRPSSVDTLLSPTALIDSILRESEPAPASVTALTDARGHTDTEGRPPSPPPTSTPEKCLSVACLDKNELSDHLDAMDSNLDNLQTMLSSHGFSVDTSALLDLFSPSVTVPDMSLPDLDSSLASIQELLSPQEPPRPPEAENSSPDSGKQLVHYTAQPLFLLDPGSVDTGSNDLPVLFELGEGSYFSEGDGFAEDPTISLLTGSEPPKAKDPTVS

The nature of experiment [6]: ATG_RORE_CIS: Attagene CIS-FACTORIAL HepG2 Assay for human RAR-related Orphan Receptor Element (RORE) (AID 2282959). Conditions: HepG2 Attagene cis-factorial RORE reporter, mRNA; actives raise or lower the signal. In short, it runs like this: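 Transfect HepG2 with MRTUs; treat 24 h; extract RNA; RT with oligo(dT); PCR with reporter-specific primers; 6-FAM primer extension; HpaI digest 2 h at 37 C; capillary electrophoresis. Fit vs DMSO, bidirectional.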

The target in experiment [7] is Signal transducer and activator of transcription 3 (Homo sapiens) (UniProt P40763). The experiment can be described thus: ATG_STAT3_CIS: Attagene CIS-FACTORIAL HepG2 Assay for human Signal Transducer and Activator of Transcription 3 (STAT3) (AID 2282963). The note with it: HepG2, Attagene cis-factorial STAT3 reporter transcription; actives raise or lower the signal. In short, it runs like this:
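Cis-factorial format: endogenous transcription factors in HepG2 drive transfected reporter units. After 24 h treatment, reporter RNA was reverse-transcribed, amplified, FAM-labelled and HpaI-digested before CE analysis; activity scored in both directions against DMSO.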

A short description of experiment [8]: ATG_TCF_b_cat_CIS: Attagene CIS-FACTORIAL HepG2 Assay for human T-Cell-Factor with beta-catenin (TCF/b-cat) (AID 2282965). Conditions: HepG2 TCF/beta-catenin cis-reporter transcription, actives raise or lower the signal. In short, it runs like this: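 Measured: reporter mRNA in HepG2 transiently transfected with cis-promoter reporter units, 24 h after chemical addition. Fitting was bidirectional, DMSO as negative control.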

Experiment [9] is described as follows: ATG_TAL_CIS: Attagene CIS-FACTORIAL HepG2 Assay for human TAL Basal Promoter (AID 2282966).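 Also: background control endpoint measuring basal TAL promoter reporter mRNA not a specific factor.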 Conditions: HepG2 Attagene cis-factorial TAL promoter reporter; actives raise or lower the signal. In short, it runs like this: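 Transiently transfected HepG2 (cis-regulated reporter units), 24 h treatment, mRNA read by fluorescent CE after RT-PCR; bidirectional fit, DMSO baseline.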

Experiment [10] in a line: ATG_TGFb_CIS: Attagene CIS-FACTORIAL HepG2 Assay for human Transforming Growth Factor (TGF) (AID 2282967). The note with it: HepG2 Attagene CIS TGFb reporter, mRNA transcription; actives raise or lower the signal. In short, it runs like this:
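HepG2 cells transiently transfected with cis-promoter-driven multiplexed reporter units; 24 h compound exposure. Reporter mRNA measured by RT-PCR, 6-FAM labeling, HpaI digestion and capillary electrophoresis; bidirectional fit versus DMSO baseline.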

The target in experiment [11] is X-box-binding protein 1 (Homo sapiens) (UniProt P17861). The experiment can be described thus: ATG_Xbp1_CIS: Attagene CIS-FACTORIAL HepG2 Assay for human X-box Binding Protein 1 (XBP1) (AID 2282972). The note with it: HepG2 XBP1 cis-element reporter, Attagene multiplex; actives raise or lower the signal. In short, it runs like this: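 Changes in reporter transcript abundance, read by RT-PCR and capillary electrophoresis, reflect endogenous transcription factor activity. Transfected HepG2 cells received compound for 24 hours; DMSO defined baseline for bidirectional analysis.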
X-box-binding protein 1 (Homo sapiens), sequence (P17861 whole entry, looked up): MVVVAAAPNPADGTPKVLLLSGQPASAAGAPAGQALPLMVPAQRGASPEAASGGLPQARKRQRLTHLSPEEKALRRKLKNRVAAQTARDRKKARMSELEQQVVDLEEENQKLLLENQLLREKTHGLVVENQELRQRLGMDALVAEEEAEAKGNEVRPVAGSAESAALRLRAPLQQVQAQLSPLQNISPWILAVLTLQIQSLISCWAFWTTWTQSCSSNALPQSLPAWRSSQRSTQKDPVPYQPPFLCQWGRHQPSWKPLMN

For experiment [12], the target named is Transcriptional activator Myb (Homo sapiens) (UniProt P10242). The experiment can be described thus: ATG_Myb_CIS: Attagene CIS-FACTORIAL HepG2 Assay for human Myeloblastosis (Myb) Proto-Oncogene Transcription Factor (AID 2282986). Conditions: HepG2 Attagene CIS-FACTORIAL Myb reporter transcription; actives raise or lower the signal. In short, it runs like this: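 Using HepG2 liver cells bearing transiently transfected cis-promoter reporter constructs, the assay measures induction or loss of reporter mRNA after 24 hours of dosing. Detection used fluorescently labeled RT-PCR products separated by capillary electrophoresis.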
Transcriptional activator Myb (Homo sapiens), sequence (P10242 whole entry, looked up): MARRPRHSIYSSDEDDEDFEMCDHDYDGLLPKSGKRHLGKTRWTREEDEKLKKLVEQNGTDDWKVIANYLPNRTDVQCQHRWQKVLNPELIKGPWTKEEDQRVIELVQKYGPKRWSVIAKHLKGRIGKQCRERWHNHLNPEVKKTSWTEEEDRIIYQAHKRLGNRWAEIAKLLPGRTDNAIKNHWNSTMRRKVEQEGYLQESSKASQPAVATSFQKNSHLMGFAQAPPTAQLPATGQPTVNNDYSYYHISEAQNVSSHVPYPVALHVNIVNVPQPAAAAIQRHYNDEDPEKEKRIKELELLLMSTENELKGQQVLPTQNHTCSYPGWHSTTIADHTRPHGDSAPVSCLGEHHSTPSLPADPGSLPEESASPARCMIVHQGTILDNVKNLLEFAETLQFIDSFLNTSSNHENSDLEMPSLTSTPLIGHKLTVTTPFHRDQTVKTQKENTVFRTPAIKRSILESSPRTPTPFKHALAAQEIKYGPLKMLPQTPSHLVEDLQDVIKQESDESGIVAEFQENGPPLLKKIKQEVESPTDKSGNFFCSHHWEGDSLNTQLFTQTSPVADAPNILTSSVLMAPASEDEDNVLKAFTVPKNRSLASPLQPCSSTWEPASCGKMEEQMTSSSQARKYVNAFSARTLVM

Experiment [13] has as its target Nuclear respiratory factor 1 (Homo sapiens) (UniProt Q16656). Kind of experiment: ATG_NRF1_CIS: Attagene CIS-FACTORIAL HepG2 Assay for human Nuclear Respiratory Factor 1 (NRF1) Orphan Gene (AID 2282987). The note with it: HepG2 NRF1 cis-element reporter, Attagene multiplex; actives raise or lower the signal. In short, it runs like this: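 Reporter mRNA induction or loss in HepG2 cells after 24 h dosing; cis-regulated reporter constructs report endogenous transcription-factor activity. Quantified by RT-PCR/capillary electrophoresis fluorescence, DMSO-referenced.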

In experiment [14] the target is Myc proto-oncogene protein (Homo sapiens) (UniProt P01106). The experiment can be described thus: ATG_Myc_CIS: Attagene CIS-FACTORIAL HepG2 Assay for human Myelocytomatosis (Myc) Proto-Oncogene Transcription Factor (AID 2282990). The note with it: HepG2, Attagene cis-reporter transcription factor activity; actives raise or lower the signal. In short, it runs like this:
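Cells of the HepG2 human liver line bear multiple cis-driven reporter transcription units. Reporter mRNA after 24 h exposure is reverse-transcribed, amplified, labelled and resolved by capillary electrophoresis, with gain- or loss-of-signal fitting relative to DMSO.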

Experiment [15] can be described thus: ATG_NF_kB_CIS: Attagene CIS-FACTORIAL HepG2 Assay for human Nuclear Factor Kappa B (NF-kB) (AID 2282991). Conditions: HepG2 Attagene cis-factorial NF-kB reporter mRNA; actives raise or lower the signal. In short, it runs like this:
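DMSO served as negative control and baseline for bidirectional curve fitting. Transiently transfected HepG2 cells were dosed for 24 h, then reporter transcripts were measured by RT-PCR with capillary electrophoresis detection.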

Experiment [16] is described as follows: ATG_NRF2_ARE_CIS: Attagene CIS-FACTORIAL HepG2 Assay for human Nuclear Factor Erythroid 2 Related Factor 2 (NFR2) response to Antioxidant Response Elements (ARE) (AID 2282992). Conditions: HepG2 Attagene ARE/NRF2 reporter, transcription factor activity; actives raise or lower the signal. In short, it runs like this:
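Using transiently transfected HepG2 cells exposed for 24 h, reporter mRNA levels were determined by RT-PCR with fluorescent primer extension and capillary electrophoresis, analysed for gain or loss of signal against DMSO.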

Experiment [17] is described as follows: ATG_Oct_MLP_CIS: Attagene CIS-FACTORIAL HepG2 Assay for human Octamer-Binding Transcription Factor (Oct) (AID 2282993). The note with it: HepG2 Attagene cis-factorial Oct reporter, mRNA; actives raise or lower the signal. In short, it runs like this:
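HepG2 cells transiently transfected with cis-promoter-driven multiplexed reporter transcription units, dosed for 24 h. Reporter mRNA quantified by RT-PCR, fluorescent labelling, HpaI digestion and capillary electrophoresis; bidirectional fits versus DMSO baseline.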

Experiment [18] in a line: ATG_TA_CIS: Attagene CIS-FACTORIAL HepG2 Assay for human TA Basal Promoter (AID 2282964). Conditions: HepG2 Attagene CIS-factorial TA basal promoter reporter; actives raise or lower the signal. In short, it runs like this: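 HepG2 cells transiently transfected with multiplexed cis-promoter reporter units, dosed 24 h. Reporter mRNA measured by RT-PCR, 6-FAM labelling, HpaI digestion and capillary electrophoresis; bidirectional fit versus DMSO baseline, serving as background control.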

Experiment [19] can be described thus: ATG_VDRE_CIS: Attagene CIS-FACTORIAL HepG2 Assay for human Vitamin D Receptor Element (VDRE) (AID 2282968). Conditions: HepG2 VDRE cis-reporter transcription, actives raise or lower the signal. In short, it runs like this:
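Measures endogenous factor activity through cis-element-driven reporter transcripts in transiently transfected HepG2. Cells are treated 24 h; reporter mRNA is quantified by RT-PCR and capillary electrophoresis; fitting is bidirectional.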

Experiment [20] deals with Cellular tumor antigen p53 (Homo sapiens) (UniProt P04637). Kind of experiment: ATG_p53_CIS: Attagene CIS-FACTORIAL HepG2 Assay for human p53 Transcription Factor (AID 2282994). Conditions: HepG2 p53 cis-element reporter, Attagene mRNA; actives raise or lower the signal. In short, it runs like this: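 In HepG2 cells, reporter transcription units under cis-regulatory promoters were transiently introduced. Following 24 h treatment, RNA was processed to labelled, digested cDNA fragments read by capillary electrophoresis; fitting was bidirectional versus DMSO.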
Cellular tumor antigen p53 (Homo sapiens), sequence (P04637 whole entry, looked up, the tested form may be a part): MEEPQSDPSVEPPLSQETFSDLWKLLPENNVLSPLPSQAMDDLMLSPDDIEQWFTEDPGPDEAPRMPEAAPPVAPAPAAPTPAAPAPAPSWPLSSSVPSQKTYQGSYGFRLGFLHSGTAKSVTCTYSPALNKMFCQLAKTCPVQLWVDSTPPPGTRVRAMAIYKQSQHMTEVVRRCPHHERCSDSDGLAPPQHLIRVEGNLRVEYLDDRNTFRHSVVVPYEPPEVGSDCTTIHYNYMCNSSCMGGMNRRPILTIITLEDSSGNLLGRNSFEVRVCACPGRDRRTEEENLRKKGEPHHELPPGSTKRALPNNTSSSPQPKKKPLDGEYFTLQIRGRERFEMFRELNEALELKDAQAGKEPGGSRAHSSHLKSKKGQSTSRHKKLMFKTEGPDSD

Myc proto-oncogene protein (Homo sapiens), sequence (P01106 whole entry, looked up): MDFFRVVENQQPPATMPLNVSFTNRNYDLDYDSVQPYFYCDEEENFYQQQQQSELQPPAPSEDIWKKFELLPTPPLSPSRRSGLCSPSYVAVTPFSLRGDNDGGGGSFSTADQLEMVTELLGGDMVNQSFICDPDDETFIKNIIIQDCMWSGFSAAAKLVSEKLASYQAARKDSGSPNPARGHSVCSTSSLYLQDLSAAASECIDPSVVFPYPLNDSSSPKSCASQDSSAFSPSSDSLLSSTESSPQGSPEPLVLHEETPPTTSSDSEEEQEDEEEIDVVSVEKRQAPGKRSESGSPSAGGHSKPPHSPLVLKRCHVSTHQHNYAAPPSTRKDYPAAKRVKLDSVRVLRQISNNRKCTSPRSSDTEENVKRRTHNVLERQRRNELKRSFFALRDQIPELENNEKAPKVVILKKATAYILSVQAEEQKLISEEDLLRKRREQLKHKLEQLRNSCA
Nuclear respiratory factor 1 (Homo sapiens), sequence (Q16656 whole entry, looked up): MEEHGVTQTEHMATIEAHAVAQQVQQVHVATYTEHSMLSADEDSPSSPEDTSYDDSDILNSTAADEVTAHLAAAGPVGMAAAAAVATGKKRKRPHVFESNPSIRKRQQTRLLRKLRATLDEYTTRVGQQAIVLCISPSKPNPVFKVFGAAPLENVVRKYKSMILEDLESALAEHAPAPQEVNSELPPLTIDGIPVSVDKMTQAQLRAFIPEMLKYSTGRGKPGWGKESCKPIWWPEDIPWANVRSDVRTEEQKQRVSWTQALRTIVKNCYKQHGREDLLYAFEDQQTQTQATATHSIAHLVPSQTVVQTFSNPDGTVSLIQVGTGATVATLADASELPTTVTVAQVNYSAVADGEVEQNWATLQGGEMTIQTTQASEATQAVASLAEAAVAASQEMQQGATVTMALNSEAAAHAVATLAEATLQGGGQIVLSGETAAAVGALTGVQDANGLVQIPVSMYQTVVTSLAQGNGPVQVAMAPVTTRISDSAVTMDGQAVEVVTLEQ
Signal transducer and activator of transcription 3 (Homo sapiens), sequence (P40763 whole entry, looked up): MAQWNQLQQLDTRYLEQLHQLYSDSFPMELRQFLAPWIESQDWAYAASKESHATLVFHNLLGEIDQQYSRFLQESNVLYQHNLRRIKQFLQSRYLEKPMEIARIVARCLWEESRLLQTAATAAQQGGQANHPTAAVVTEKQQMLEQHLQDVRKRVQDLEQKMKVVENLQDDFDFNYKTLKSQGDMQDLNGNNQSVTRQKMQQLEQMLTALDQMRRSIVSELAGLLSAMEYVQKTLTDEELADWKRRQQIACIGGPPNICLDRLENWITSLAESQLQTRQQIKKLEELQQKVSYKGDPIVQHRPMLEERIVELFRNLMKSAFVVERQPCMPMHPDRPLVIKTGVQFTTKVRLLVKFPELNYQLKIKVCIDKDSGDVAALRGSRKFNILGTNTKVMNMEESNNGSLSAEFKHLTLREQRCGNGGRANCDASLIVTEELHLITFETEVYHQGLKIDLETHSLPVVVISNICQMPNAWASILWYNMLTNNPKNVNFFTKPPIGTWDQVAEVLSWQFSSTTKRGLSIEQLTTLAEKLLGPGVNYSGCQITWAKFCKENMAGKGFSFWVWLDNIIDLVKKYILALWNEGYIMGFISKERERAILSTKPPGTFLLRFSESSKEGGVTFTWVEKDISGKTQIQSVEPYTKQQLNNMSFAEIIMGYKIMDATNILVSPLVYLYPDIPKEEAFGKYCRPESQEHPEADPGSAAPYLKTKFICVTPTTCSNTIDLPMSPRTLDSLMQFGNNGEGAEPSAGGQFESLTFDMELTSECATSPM
Hepatocyte nuclear factor 6 (Homo sapiens), sequence (Q9UBC0 whole entry, looked up): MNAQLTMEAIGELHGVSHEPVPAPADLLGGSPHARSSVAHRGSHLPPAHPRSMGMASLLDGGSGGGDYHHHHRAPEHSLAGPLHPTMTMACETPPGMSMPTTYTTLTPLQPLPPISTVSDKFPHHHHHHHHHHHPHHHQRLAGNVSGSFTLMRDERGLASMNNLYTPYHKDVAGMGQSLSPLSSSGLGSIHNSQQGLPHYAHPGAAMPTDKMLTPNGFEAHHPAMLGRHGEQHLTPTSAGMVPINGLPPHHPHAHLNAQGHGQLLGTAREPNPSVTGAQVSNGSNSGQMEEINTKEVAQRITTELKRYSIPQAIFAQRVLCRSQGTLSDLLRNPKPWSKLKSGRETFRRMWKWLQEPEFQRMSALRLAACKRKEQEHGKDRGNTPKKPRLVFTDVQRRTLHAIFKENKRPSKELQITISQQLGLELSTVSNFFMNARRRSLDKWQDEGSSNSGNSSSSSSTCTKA

Regarding `CC(C)C#N`, the outcome in [1], in [2], in experiment [3], in [4], in [5] and in experiment [6] was inactive. The compound was called inactive in experiment [7], in experiment [8], in experiment [9], in [10], in [11] and in [12]. For the same compound, the call in experiment [13], in [14], in [15], in experiment [16] and in [17] was inactive.
In general, AC50 refers to the midpoint of the concentration-response curve, whichever way the signal moves. As for `N#Cc1cc(I)c(O)c(I)c1`, the compound was classed as inactive in experiment [1], in experiment [2], in [3], in experiment [4], in experiment [5] and in [6]. The result in experiment [7], in experiment [18], in [8], in experiment [9], in experiment [10] and in experiment [12] was inactive. Besides, the result in experiment [13], in experiment [14], in [15] and in experiment [20] was inactive. Besides, the AC50 was 30.8 µM (active) in experiment [19], 33.6 µM (active) in experiment [11], 28.3 µM (active) in experiment [16] and 39.3 µM (active) in [17].
For the compound `Nc1ccc(Cl)c(Cl)c1`, the outcome in experiment [1], in experiment [4], in [5], in experiment [6], in experiment [7] and in [18] was inactive. In addition, the compound was called inactive in [8], in experiment [9], in experiment [10], in experiment [19], in experiment [11] and in experiment [12]. For the same compound, the call in experiment [13], in experiment [14], in experiment [15], in experiment [16], in experiment [17] and in experiment [20] was inactive. For the same compound, the AC50 in [2] is 135 µM (active).
Consider `O=[N+]([O-])O`, for which the outcome in experiment [1], in experiment [2], in experiment [3], in experiment [4], in experiment [5] and in [8] was inactive. Besides, the result in [9], in [10], in [11], in [12], in experiment [13] and in experiment [14] was inactive. Further, the outcome in [16] and in experiment [17] was inactive.
In the case of `Nc1cc(Cl)cc(Cl)c1`, the compound was called inactive in experiment [1], in [2], in experiment [3], in [4], in experiment [5] and in experiment [6]. The compound was classed as inactive in experiment [9], in experiment [10], in [19], in [11], in [12] and in [13]. In addition, the call in experiment [14], in experiment [15], in [16], in experiment [17] and in experiment [20] was inactive. In addition, the AC50 in experiment [8] was 79 µM (active).
`CCOC(=O)N(C)N=O`: the outcome in experiment [1], in experiment [2], in [4], in experiment [5], in experiment [6] and in experiment [7] was inactive. Further, the compound was called inactive in experiment [8], in experiment [9], in [10], in [19], in experiment [11] and in experiment [12]. For the same compound, the compound was classed as inactive in experiment [13], in experiment [14], in experiment [15], in experiment [16], in experiment [17] and in experiment [20].
With `O=S(=O)(O)O`, the result in experiment [1], in experiment [2], in experiment [3], in [4], in experiment [5] and in experiment [7] was inactive. The compound was called inactive in [8], in experiment [9], in experiment [10], in experiment [11], in experiment [12] and in experiment [13]. Besides, the outcome in [14], in experiment [16] and in experiment [17] was inactive.
